HCV inhibitor = inhibitors of hepatitis C virus infection; AID 651820; 340,000 compounds, 3.4% hits; Huh7.5.1 HCVcc-Cre infection, luciferase reporter, 44 h; Potency, µM (series often up to 41.8 µM), for the others: at the highest dose activity change, negative = inhibition, hits mostly inhibitors; active means well fitted inhibition curve with a large enough effect; inconclusive means small, poorly fitted or top-dose-only effect, or another doubt; inactive means no such curve, though single readings can be large or run the other way; further: potency means the concentration at half of the fitted maximal effect
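1,000 cells/well; 4 h culture; + compound; + HCVcc-Cre (~0.5 moi); 44 h; luciferase substrate, RT 15 min; read 15 sec.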
HCMV inh = blocks human cytomegalovirus replication; HFF cells, HCMV-luciferase reporter, 72 h; active compounds read low; activity change, negative = inhibition, % at 57.5 µM; 410,000 compounds, 4.5% hits; AID 1259415; in the data active means activity change below about -60%; inconclusive means no clear call, values can overlap the other calls; inactive means above about -39%
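Luciferase read-out from HCMV-luciferase-infected HFFs (MOI 1 PFU/cell) 72 h post infection at 37C; compounds added after 16 h cell attachment; activity normalized between buffer-only basal and Salinomycin (10uM) inhibitor controls.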
FMDV inh = antivirals against foot and mouth disease virus; FMDV antiviral cell-based qHTS; Potency, µM (titrated, usually from 57.9 µM), for inactives: at the top dose activity change, negative = inhibition, hits mostly inhibitors; 410,000 compounds, 1.2% hits; AID 1159524; calls by dose curve; tested in HEK293T cells; further: read-out not given here; potency means the concentration at half of the fitted maximal effect; nearly all actives have a fitted effect of over 45% in size
Marburg entry inh = blocks Marburg virus binding to or entry into cells; Marburg virus pseudotyped entry inhibition, cell reporter; Potency, µM (doses to about 37.8 µM), for the others: top-dose activity change, negative = inhibition, actives largely listed as inhibitors; 300,000 compounds, 1.8% hits; AID 540276; calls by dose curve; tested in HEK293 cells; further: potency means the concentration at half of the fitted maximal effect
Lassa entry inh = Lassa virus entry inhibition; 300,000 compounds, 1.2% hits; Lassa virus pseudotype entry inhibition, cell reporter; Potency, µM (highest dose often 37.9 µM), for the others: at the highest dose activity change, negative = inhibition, usual class: inhibitors; AID 540256; calls by dose curve; tested in HEK293 cells; further: potency means the concentration at half of the fitted maximal effect; nearly all actives have a fitted effect of over 50% in size
The depositor's hits bear a star; ! = not confirmed by another sample; [ ] = another dose, or the depositor's remark. Most compounds without a hit are left out; they make up all but 7.9% or so of the library. On the % scale 0 is the no-effect control and ±100 the full control effect.

For CC(C)CCn1c(N)c(S(=O)(=O)c2cccs2)c2nc3ccccc3nc21 the results were HCV inhibitor inconclusive, FMDV inh 21%, Marburg entry inh 15µM* and Lassa entry inh 39%[14.3 µM].
`Cc1cnc(SCc2ccccn2)nc1C1CCCN(C(=O)c2noc3c2CCCC3)C1` (configuration not stated) gave FMDV inh 20µM*.
`CCOc1ccc(C(=O)N[C@H](C(=O)Nc2ccc(OC)c(S(=O)(=O)N3CCOCC3)c2)C(C)C)cc1` gave HCV inhibitor -19%, HCMV inh -26 and FMDV inh -1%.
`Cc1ncc(CN2CCC(N3CCC(C(=O)N4CCCC4)CC3)CC2)s1` gave HCV inhibitor -10%, FMDV inh -15%, Marburg entry inh 4% and Lassa entry inh -4%.
For CC1CCN(S(=O)(=O)c2ccc(NC(=O)c3ccncc3)cc2)CC1 the results were HCV inhibitor 11µM*, HCMV inh -64*, FMDV inh inconclusive, Marburg entry inh inconclusive and Lassa entry inh inconclusive.
Screening COc1cc(C2c3cc4c(cc3C(O)C3COCC23)OCO4)cc(OC)c1OC (configuration not stated) returned HCV inhibitor inconclusive, HCMV inh 19, FMDV inh -6%, Marburg entry inh inconclusive and Lassa entry inh 0%[46.1 µM].
CCN1C(=O)CC(c2ccccc2)N(C2CCCC2)c2nc(Nc3ccc(C(=O)NC4CCN(C)CC4)cc3OC)ncc21 (configuration not stated) was read as HCV inhibitor 8.9µM* and FMDV inh -21%.
`C=CCNC(=S)NN=C1CCCCCCC1` gave HCV inhibitor 4%, HCMV inh -113*, FMDV inh 12%, Marburg entry inh 20%[46.1 µM] and Lassa entry inh 1%[46.1 µM].
For CN1CCN(C(=O)c2ccc3c(c2)N(Cc2ccc(C(F)(F)F)cc2)C(=O)c2ccccc2S3)CC1 the results were HCMV inh -15, FMDV inh -11%, Marburg entry inh inconclusive and Lassa entry inh 0%[46.1 µM].
`CCOC(=O)C1CCN(C(=O)Cn2c(=O)c3cccn3c3cccnc32)CC1` gave HCV inhibitor 11µM*, HCMV inh 0 and FMDV inh -13%.
`COc1cccc(CNC(=O)CCCn2ccc3cc(S(=O)(=O)N4CCCC4)ccc32)c1` gave HCV inhibitor inconclusive, HCMV inh -26, FMDV inh -14%, Marburg entry inh inconclusive and Lassa entry inh inconclusive.
For CCOC(=O)/C(=C\c1cccc(O)c1)c1nc2sc(C)c(C)c2c(=O)[nH]1 the results were HCV inhibitor 1%, HCMV inh -99*, FMDV inh 11µM*, Marburg entry inh inconclusive and Lassa entry inh inconclusive.
Screening CC1=Nc2cc(C(=O)NCCCN3CCOCC3)ccc2Sc2c(C)ccc(C)c21 returned HCV inhibitor inconclusive, HCMV inh -68*, FMDV inh -9%, Marburg entry inh inconclusive and Lassa entry inh inconclusive.
CCC[C@H](/C=C/C(=O)OCC)NC(=O)C(F)(F)F was read as HCMV inh -8.
`Cc1cc(C)cc(N(CC(=O)NCC2CCCO2)C(=O)CCC(=O)Nc2nccs2)c1` (configuration not stated) gave HCV inhibitor -10%, HCMV inh inconclusive, FMDV inh 6%, Marburg entry inh -28% and Lassa entry inh 1%.
Screening Cc1ccccc1NC(=O)C1CCN(S(=O)(=O)c2ccccc2)CC1 returned HCMV inh -78*, FMDV inh -10% and Lassa entry inh -16%[46.1 µM].
COc1ccc(C2/C(=C(/O)c3ccccc3)C(=O)C(=O)N2CO)cc1 (configuration not stated) was read as HCV inhibitor -17%, HCMV inh -2, FMDV inh -13%, Marburg entry inh -7%[46.1 µM] and Lassa entry inh 4%.
Screening Cc1ccc(C(=O)N2CCN(c3ccc(NC(=O)Cc4ccccc4)cc3)CC2)cc1 returned HCV inhibitor 9%, HCMV inh inconclusive, FMDV inh -29%, Marburg entry inh -7% and Lassa entry inh -13%.
For COc1ccc2oc(=O)c(-c3nc4ccc(C)cc4[nH]3)cc2c1 the results were HCMV inh 60, FMDV inh 24% and Lassa entry inh -5%[46.1 µM].
Screening COc1ccc(/C=N/NC(=O)c2ccc(O)cc2)cc1CN1CCCc2ccccc21 returned HCV inhibitor inconclusive, HCMV inh 61, FMDV inh 40µM*, Marburg entry inh -25% and Lassa entry inh inconclusive.
Screening O=C(Nc1ccncc1)c1cccs1 returned HCV inhibitor 14%, HCMV inh -34, FMDV inh -16%, Marburg entry inh 2%[46.1 µM] and Lassa entry inh -7%.
COc1ccc(C(=O)Nc2nnc(S(=O)(=O)N3CCN(c4ccc(C)cc4)CC3)s2)cc1 was read as HCMV inh 16, FMDV inh 3% and Lassa entry inh 1%[46.1 µM].
`C=CCn1cc(CN2CCC(C(=O)Nc3cccc(-c4cccc(Cl)c4)c3)CC2)c(C)n1` gave HCV inhibitor 5µM*, HCMV inh -39 and FMDV inh inconclusive.
For COc1cccc(Cn2c(OC[C@H]3CCCO3)nc3c2c(=O)n(C)c(=O)n3C)c1 the results were Marburg entry inh 16%.
CCOC(=O)C1CCN(C(=O)CCCn2c(=O)c3cccn3c3cccnc32)CC1 was read as HCV inhibitor 1%, HCMV inh inconclusive, FMDV inh -3%, Marburg entry inh -12%[46.1 µM] and Lassa entry inh 1%[46.1 µM].
Screening CCN(CC)c1ccc(CN(C(=O)c2cc(=O)c3ccccc3o2)C2CCS(=O)(=O)C2)cc1 (configuration not stated) returned HCMV inh 16, FMDV inh 0%, Marburg entry inh 0%[46.1 µM] and Lassa entry inh -9%[46.1 µM].
COc1ccc(-c2cc(C(F)(F)F)nc(S(C)(=O)=O)n2)cc1 was read as HCV inhibitor inconclusive, HCMV inh -105*, FMDV inh 20µM*, Marburg entry inh 13µM*! and Lassa entry inh 23µM*.
For O=C(NCc1ccccc1Cl)c1csc([C@@H]2O[C@H](CO)[C@H](O)[C@H](O)[C@H]2O)n1 the results were HCMV inh 19 and FMDV inh -18%.
`CC1CCN(CC(=O)c2ccc3c(c2)OCCO3)CC1` gave HCV inhibitor 3%, HCMV inh -61*, FMDV inh -40%, Marburg entry inh 6% and Lassa entry inh -21%.
`COc1ccc(C(CNC(=O)c2cccc(S(=O)(=O)Nc3ccc(C)cc3)c2)N2CCCCC2)cc1` (configuration not stated) gave HCV inhibitor 3.2µM*, HCMV inh 14, FMDV inh 5%, Marburg entry inh inconclusive and Lassa entry inh inconclusive.
CCC[C@H]1[C@@H](NC(=O)NCc2ccco2)CC[C@@]23CCCN2C(=O)CCC[C@@H]13 was read as HCMV inh -22.
Screening Cc1nn(-c2nc3ccccc3[nH]2)c(N)c1-c1ccccc1 returned HCV inhibitor 32µM*, HCMV inh 38, FMDV inh -14%, Marburg entry inh inconclusive and Lassa entry inh inconclusive.
Screening CN1CCN(S(=O)(=O)c2ccc(NC(=O)c3ccc([N+](=O)[O-])cc3)cc2)CC1 returned HCV inhibitor 7%, HCMV inh -62*, FMDV inh 14%, Marburg entry inh inconclusive and Lassa entry inh 29%[46.1 µM].
COCCC(=O)N1CCC(n2nccc2NC(=O)CCc2ccccc2)CC1 was read as HCV inhibitor 3%, HCMV inh -15, FMDV inh 0%, Marburg entry inh -6%[46.1 µM] and Lassa entry inh -3%.
